Results as given in PubChem BioAssay AID1159580 (chemical genetic matrix, 2015).
In all, about 5,500 compounds went through this assay and about 2,000 (36%) were called active. Not shown: some 18% with an inconclusive outcome. Cut-off read from the data, not from the text of the source: active = normalized growth mostly below about 0.91 (no sharp cut-off); inconclusive = no clear call, values can overlap the other calls; inactive = mostly above about 0.92. The list shows a part of the results.

Assay: chemical genetic growth profiling, strain panel (AID 1159580);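 note: tested at 20 µM; growth read once vehicle control cultures reached saturation at 30 °C; 1 = growth at the plate median or of vehicle wells; lower values mean less growth of the strain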
Settings: S. cerevisiae deletion strains, growth OD
[1] = locus YHR030C, strain SLT2, hits give low values
[2] = locus YHR079C, strain IRE1, hits give low values
[3] = locus YJL095W, strain BCK1, hits give low values
[4] = locus YJR066W, strain TOR1, hits give low values
[5] = locus YLR113W, strain HOG1, hits give low values
[6] = locus YNL183C, strain NPR1, hits give low values
[7] = locus YOR231W, strain MKK1, hits give low values
[8] = locus YPL256C, strain CLN2, hits give low values

Measured: normalized growth

CC(N)C(=O)NC(Cc1ccccc1)C(=O)O (stereo not given)
inactive: [1] 0.937 | [2] 0.952 | [3] 0.96 | [4] 0.886 | [5] 1.02 | [6] 0.89 | [7] 0.982 | [8] 0.925

O=C1C(=O)N(CN2CCc3c([nH]c4ccccc34)C2C(F)(F)F)c2ccc(F)cc21 (stereo not given)
active: [1] 0.329 | locus YKL101W, strain HSL1, hits give low values 0.711 | [5] 0.726 | [8] 0.471
inactive: locus YAR019C, strain CDC15, hits give low values 0.978 | locus YBL105C, strain PKC1, hits give low values 0.983 | locus YBR135W, strain CKS1, hits give low values 0.982 | locus YBR136W, strain MEC1, hits give low values 0.974 | locus YBR160W, strain CDC28, hits give low values 0.962 | locus YDL017W, strain CDC7, hits give low values 0.983 | locus YDL028C, strain MPS1, hits give low values 0.975 | locus YDL101C, strain DUN1, hits give low values 0.988 | locus YDL108W, strain KIN28, hits give low values 0.973 | locus YDL132W, strain cdc53, hits give low values 0.972 | locus YDL214C, strain PRR2, hits give low values 0.841 | locus YDR052C, strain DBF4, hits give low values 0.991 | locus YDR054C, strain cdc34, hits give low values 0.974 | locus YDR226W, strain ADK1, hits give low values 0.98 | locus YDR477W, strain SNF1, hits give low values 0.86 | locus YER123W, strain YCK3, hits give low values 0.692 | locus YER133W, strain GLC7, hits give low values 0.894 | locus YFL009W, strain cdc4, hits give low values 0.977 | locus YFL029C, strain CAK1, hits give low values 0.959 | locus YFR003C, strain YPI1, hits give low values 0.981 | locus YFR019W, strain FAB1, hits give low values 0.839 | locus YFR028C, strain CDC14, hits give low values 0.963 | locus YGR040W, strain KSS1, hits give low values 0.891 | locus YGR052W, strain FMP48, hits give low values 0.804 | locus YGR092W, strain DBF2, hits give low values 0.612 | [2] 0.667 | locus YHR082C, strain KSP1, hits give low values 0.614 | locus YHR205W, strain SCH9, hits give low values 0.795 | locus YIL147C, strain SLN1, hits give low values 0.982 | [3] 0.791 | locus YJL128C, strain PBS2, hits give low values 0.934 | locus YJL157C, strain FAR1, hits give low values 0.886 | locus YJR016C, strain ILV3, hits give low values 0.993 | locus YJR066W, strain TOR1 (second series), hits give low values 0.825 | [4] 0.784 | locus YKL048C, strain ELM1, hits give low values 0.879 | locus YKL067W, strain YNK1, hits give low values 0.865 | locus YKL193C, strain SDS22, hits give low values 0.972 | locus YKL203C, strain TOR2, hits give low values 0.934 | locus YLR133W, strain CKI1, hits give low values 0.836 | locus YLR403W, strain SFP1, hits give low values 0.942 | locus YML070W, strain DAK1, hits give low values 0.716 | locus YMR001C, strain CDC5, hits give low values 0.962 | locus YMR205C, strain PFK2 (second series), hits give low values 0.888 | locus YMR277W, strain FCP1, hits give low values 0.947 | locus YNL006W, strain LST8, hits give low values 0.982 | locus YNL020C, strain ARK1, hits give low values 0.741 | locus YNL161W, strain CBK1, hits give low values 0.979 | [6] 0.666 | locus YNL207W, strain RIO2, hits give low values 0.983 | locus YNL222W, strain SSU72, hits give low values 0.98 | locus YNL307C, strain MCK1 (second series), hits give low values 0.682 | locus YOL078W, strain AVO1, hits give low values 0.972 | locus YOL136C, strain PFK27, hits give low values 0.711 | locus YOR061W, strain CKA2, hits give low values 0.917 | locus YOR119C, strain RIO1, hits give low values 0.907 | [7] 0.8 | locus YOR329C, strain SCD5, hits give low values 0.994 | locus YPL031C, strain PHO85, hits give low values 0.82 | locus YPL153C, strain RAD53, hits give low values 0.74 | locus YPL204W, strain HRR25, hits give low values 0.798 | locus YPL209C, strain IPL1, hits give low values 0.987 | locus YPR025C, strain CCL1, hits give low values 0.993 | locus YPR106W, strain ISR1, hits give low values 0.978 | locus YPR111W, strain DBF20, hits give low values 0.969 | strain NNK1, hits give low values 0.981 | strain TSCII, hits give low values 0.958

C[N+](C)(C)CCCCCCCCCC[N+](C)(C)C
inactive: locus YAL013W, strain DEP1, hits give low values 1 | locus YAL040C, strain CLN3, hits give low values 1 | locus YCL061C, strain MRC1 (second series), hits give low values 1 | locus YDR150W, strain NUM1, hits give low values 0.989 | locus YDR363W, strain ESC2, hits give low values 1.02 | locus YER002W, strain NOP16, hits give low values 0.995 | locus YGR229C, strain SMI1, hits give low values 1.04 | [1] 0.973 | [2] 1.01 | [3] 1 | [4] 0.963 | [5] 1.01 | locus YMR307W, strain GAS1, hits give low values 0.998 | locus YNL175C, strain NOP13, hits give low values 1.01 | [6] 0.948 | locus YNL197C, strain WHI3, hits give low values 1.03 | locus YNL224C, strain SQS1, hits give low values 0.983 | locus YOR083W, strain WHI5 (second series), hits give low values 0.95 | [7] 0.995 | locus YPL055C, strain LGE1, hits give low values 1.02 | [8] 1.12
